# The supplement of paper PMC10105736
# A number with no mark means an inactive call.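 How the source made its calls: active = MAPPIT score above the 99th percentile of random reference set scores in the same batch; inactive = at or below it.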
# Tests used:
# Experiment in all cases: MAPPIT interaction score (arbitrary units); higher = stronger binary interaction signal, active = hit call of the paper
# Adar = settings: MAPPIT configuration: N-N; pair source set: RRS
# Experimental: (§1)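 MAPPIT in HEK293T cells: Drosophila bait and prey ORFs (from the FlyBi ORF collection) were co-transfected in quadruplicate, with two wells stimulated by erythropoietin. Interaction-dependent JAK-STAT activation was read out with a STAT-responsive firefly luciferase reporter. Positive calls use the 99th percentile of random reference set (RRS) scores within each batch […]. Batches Dvs01 and Dvs02 used the N-N configuration and Dvs04 the N-C configuration. Pairs come from FlyBi screens, CuraGen, DPiM, Finley Y2H, Lit-BM-16, Lit-BS-16 and RRS.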
# Act57B = settings: MAPPIT configuration: N-N; pair source set: screen_1
# Experimental: as §1
# Art8 = settings: MAPPIT configuration: N-N; pair source set: Curagen_high_conf
# Experimental: as §1
# ATPsynC = settings: MAPPIT configuration: N-C; pair source set: screen_3
# Experimental: as §1
# Arc2 = settings: MAPPIT configuration: N-N; pair source set: screen_1
# Experimental: as §1
# Acp1 = settings: pair source set: RRS
# Experimental: as §1
# ATPsynF = settings: MAPPIT configuration: N-N; pair source set: DPIM
# Experimental: as §1
# ATPsyndelta = settings: MAPPIT configuration: N-N; pair source set: DPIM
# Experimental: as §1
# ArfGAP3 = settings: MAPPIT configuration: N-N; pair source set: Curagen_high_conf
# Experimental: as §1
# ATPsynG = settings: MAPPIT configuration: N-N; pair source set: Lit-BS-16
# Experimental: as §1
# sle = settings: MAPPIT configuration: N-N; pair source set: Lit-BS-16
# Experimental: as §1
# Ald1 = settings: pair source set: Lit-BM-16
# Experimental: as §1
# ATPsyngamma = settings: MAPPIT configuration: N-N; pair source set: DPIM
# Experimental: as §1
# 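Further: HEK293T cells with Epo stimulation, STAT-responsive firefly luciferase reporter, fold induction versus unstimulated cells divided by the larger fold induction of two negative controls lacking either bait or prey.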
binder,measurement,setting,value
GstZ2 (protein) MSTNLCPNASSSDIQPILYSYWRSSCSWRVRIAMNLKEIPYDIKPISLIKSGGEQHCNEYREVNPMEQVPALQIDGHTLIESVAIMHYLEETRPQRPLLPQDVHKRAKVREIVEIICSGIQPLQNLIVLIHVGEEKKKEWAQHWITRGFRAVEKALSTSAGKYCVGDEISMADCCLVPQVFNARRFHVDLRPYPIILRIDRELESNPAFRAAHPSNQPDCPPELPNK,MAPPIT interaction score,Adar,0.0763
CG12206 (protein) MAAITSNVSRLEPMRGISIIIESPEVATATPPPATTTATAEAEAATKQVAPTAKSNSNTEMSLKSQAAGMLLAFGDTAATAKDNLETSYDTAAKSTAAPETNKIYPQLLLRIGGEIAGATASAEAAASAATAAAATATSPTIISCNGEIAASQAAATAADTAATLQHNNTVKIQIESQGQQRTLGKQISVVKLNEGVEEMQQHMCYLVDTSGQYSPCETLDSGTGSDLENHPQQQQQPQQVRSPQLELHLQTTRLMVNEEADHKHSPLETPSPVPKRAYSLTDDSEECDESSNSSLSCDSLHSGGLLPTTLLRDIRFRERASGPLVTKINGRPLQFETDGYYTFHVREHENFRSFGSNSSTEYEAQHFTDEQPGEDFVGFRDIRTAGKLAGNSTIKSAKGTVRGVKNRVRNGVATFLQLQQPNVKNYMEKDVGKVVLYTTSMGIIRDTYAKCANVKKILRTLLIKFEERDIFMSVEYQQEMRERMQDETIRVPQLFVEGQLIGDANIVERLNESGELRQLLRPYKSIATAYTCQTCGGYRMLPCPACNGSKKSMHRNHFTAEFVALKCMNCDEVGLIKCPNC,MAPPIT interaction score,Act57B,1.77
Ntmt (protein) MTTTLEEQLSDKLQMMDETTDKVQGSSKQKDDSSIAASSDAKTASPSSSDSSTKVAAPESEFYNKAQKYWSEVPATVNGMLGGLGYISAIDIQGSNVFLREIRVPGNRLALDCGAGIGRVTRNLLIPRFSCVDLVEQDPAFADKAREYCTSEDGSRGKVGQIYNVGLQKFTPTQQYDLVWTQWVLGHLTDRDLVSFFRRIKQGLAPGAFLCLKENVSSSKKTVEDRNDSSVTRPLDSYEHFLKEAGFRIVRKVKQQNFPKGLFPVYMIACKPVSKE,MAPPIT interaction score,Art8,3.74 (active)
stas (protein) MSYCSGVAISADEGITMRNGRAKALQEHSPDQVATPLLPQVPPQEQQDLNPQQQQQQQQQQQATPQKQAMSADEKKATKKSLVIVAGIFVASLVTMCYVYAIFPELNASEKQHLKIPRDIQDAKMLAKVLDRYKDMYYFEVMFGVVVAYVFLQTFAIPGSLFLSILLGFLYKFPIALFLICFCSALGATLCYTLSNLVGRRLIRHFWPKKTSEWSKHVEEYRDSLFNYMLFLRMTPILPNWFINLASPVIGVPLHIFALGTFCGVAPPSVIAIQAGKTLQKMTSSSEAFSWTSMGILMACACASLLPGLLKNKFKHKKEA,MAPPIT interaction score,ATPsynC,0.0375
Arc2 (protein) MTQMSDEQFRIFIETIKSLGPIKEEPPSKGSFSNCTVRFSGQRDHDAVDEFINAVETYKEVEGISDKDALKGLPLLFKSIAVVWWKGVRRDAKTWSDALQLLRDHFSPTKPSYQIYMEIFETKQSYDEVIDSFICKQRALLAKLPEGRHDEETELDFIYGLMQPKYRESIPRHEVKTFRELLDRGRTVERTRH,MAPPIT interaction score,Arc2,6.05 (active)
spir (protein) MTEHQAEEQADTPPTKVKATPTPTPSGKFKDAKEDAFLSTSPDSANGDAQHKLPADQLAMSSSAHPQQAGQARPLILQAFHRCSSPEQCVTLHDILDSFKAPLSEDQAWALIHQFAGLYHQVAVQAHTCAADYEAALPTGFELHFHRDGSVHFSGPDQLTPKEQLQQEQIPLPPQHDVIVDQPDHSASSSGDSSVINRAFDNSNHHHHHQHHHPPLVVSHRKIISELAEIVYTALDYNLPEDEECQVSQELENLFNFMTADETDDDCIDEGIDEGDKRWDDESEEERNDTKELEHIIETCRNHIKTTLPENHYRAVCRALVTETIELRVFLQQVLNNEAGAEKLIKASESSATTQQELAKLGFNDWARFWVQVIDELRRGVRLKKSNHERTPIEYELTPYEILMGDIRAKKYQLRKVMVNGDIPPRVKKDAHAMILEFIRSRPPLKKASDRQLGPPRMCEPSPREQLMESIRKGKELKQITPPEAPTLRERVLPSANSTLSRSRQRLIKVDFSKFQDDDLFYDENSISSSHSTAATHQHHPHFAEMHRCSQPKMPPYPFGGYMVPSQARQDCRETASLMRPRRTMEPAKQVPPPEEPSFTKDEYHKFYDTALESYDLATQCESRRASLRRHTIVGCQSNLDETHSMPPTRPESRQSDDVSKETPKRSPAEQTHPSDEGSSTSSLGPWNKSFMDKQTWMERGDDRLSVTLAEIVHIRSVMTKAELEGLPMDVRVKEDVEKRRVCFLCLRTRFSFFGPWGIQCKLCQRTVCAKCYTKMRIPSEHFRNVPLVLISPSLLSSPASSSTPSPSHHAQQAHSSSTGNIMDDQFPKSLIERLLRSESDRKTRSTVGSAPSSPKHQRSNMSTPGISVGPGASSSSAAATGQAVEALHDQATMSSSYSAAMRPSGVHQQQKQHYNNAMSRSMEGPRSLPVHSPAYRPLSNNSTLERKSRFSRGFNLFSSGSHLAQTQEQKENLRGEQVTVCNDCQGLVNEITSSVKQKRSSARNRTIQNLTLDLTPVWK,MAPPIT interaction score,Acp1; MAPPIT configuration: N-C,-0.762
same,MAPPIT interaction score,Acp1; MAPPIT configuration: N-N,0.149
ATPsynCF6 (protein) MLSQSLLSGMRVLRTEARRNFGIVAPALNKASDPIQQLFLDKVREYKQKSAGGKLVDSNPDIERELKTELDRVAKQFGSDGKTDMLKFPEFQFPDVKVDPITQAPQ,MAPPIT interaction score,ATPsynF,-0.221
ATPsynF (protein) MAFGDYPAEYNPKVHGPYDPARFYGKADVPFGQVKLGEIGAWLGRRNKTPNAVAGAVSRAWWRWQHKYVFPKRAGIAPFFQLTVASMTFFYLINYTKLKHHRNYKYH,MAPPIT interaction score,ATPsyndelta,0.173
CG16894 (protein) MWYSTVRNPSIALIKQGYHILAEYNLVKEELKNIYAIPSYACGLHWFGVIFVHSGIYAGSVFRFSILLPENFPADISLPTVVFSTEVLHPHICPQNKTLDLAHFLNEWRKDEHHIWHVLRYIQAIFADPEGSICTGQSSSGDLVIMDEVRNMNALNMLAKSRPEYIKRVQEQAILSRNLIYDRPPTEDPHYIIVEPYCAERHLKFMDQLKSPCWKEATSMDCSQPSEYLGHIDSSRQLDEEEANQVEKLHRGRIPEHQREESEVSL,MAPPIT interaction score,ArfGAP3,0.483
Arp6 (protein) MANAVVVLDNGAHTAKVGLANQDEPHVVPNCIMKAKSERRRAFVGNQIDECRDTSALYYILAFQRGYLLNWHTQKTVWDYIFSKDGIGCSLENRNIVITEPQMNFQSIQEATLEILFEEYKVDGVYKTTAADLAAFNYVADSEERTTMESLNCIIIDVGYSFTHVVPFVLGRRVLQGIRRIDMGGKALTNQLKELISYRHLNVMDESHVVNQIKEDVCFVAEDFKQAMQVHYSEEKRREVTVDYVLPDFTTVKRGYVRVPGKPREDEEQQQMVSLCNERFTVPELLFNPSDIGVQQVGIPEAVADCLKACPWEAHRELLLNILIVGGSAQFPGFLPRLKRDLRALVPDDLEVSLICPEDPVRYAWYGGKEVATSPNFEEFVYTQDDYEEYGFQGINQR,MAPPIT interaction score,ATPsynG,0.0569
same,MAPPIT interaction score,sle,-0.421
Ald1 (protein) MTTYFNYPSKELQDELREIAQKIVAPGKGILAADESGPTMGKRLQDIGVENTEDNRRAYRQLLFSTDPKLAENISGVILFHETLYQKADDGTPFAEILKKKGIILGIKVDKGVVPLFGSEDEVTTQGLDDLAARCAQYKKDGCDFAKWRCVLKIGKNTPSYQSILENANVLARYASICQSQRIVPIVEPEVLPDGDHDLDRAQKVTETVLAAVYKALSDHHVYLEGTLLKPNMVTAGQSAKKNTPEEIALATVQALRRTVPAAVTGVTFLSGGQSEEEATVNLSAINNVPLIRPWALTFSYGRALQASVLRAWAGKKENIAAGQNELLKRAKANGDAAQGKYVAGSAGAGSGSLFVANHAY,MAPPIT interaction score,Ald1; MAPPIT configuration: N-C,1.2
same,MAPPIT interaction score,Ald1; MAPPIT configuration: N-N,4.7 (active)
CycA (protein) MASFQIHQDMSNKENPGIKIPAGVKNTKQPLAVIGGKAEKNALAPRANFAVLNGNNNVPRPAGKVQVFRDVRNLNVDENVEYGAKKSNVVPVVEQFKTFSVYEDNNDTQVAPSGKSLASLVDKENHDVKFGAGQKELVDYDLDSTPMSVTDVQSPMSVDRSILGVIQSSDISVGTETGVSPTGRVKELPPRNDRQRFLEVVQYQMDILEYFRESEKKHRPKPLYMRRQKDISHNMRSILIDWLVEVSEEYKLDTETLYLSVFYLDRFLSQMAVVRSKLQLVGTAAMYIAAKYEEIYPPEVGEFVFLTDDSYTKAQVLRMEQVILKILSFDLCTPTAYVFINTYAVLCDMPEKLKYMTLYISELSLMEGETYLQYLPSLMSSASVALARHILGMEMWTPRLEEITTYKLEDLKTVVLHLCHTHKTAKELNTQAMREKYNRDTYKKVAMMESVEMSKDDFDQLCEAYNCKQKEDEHQQPDINTKSNVNLFYKF,MAPPIT interaction score,ATPsyngamma,1.52
